Data from PubChem BioAssay AID1259249 (Broad Institute, 2017).
Where “and” joins values, the source holds several entries; their conditions need not be identical. Identical values can stand only once. The campaign covered roughly 86,000 compounds. About 220 (0.26%) were called active.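 How the source made its calls: active means mean growth activity at or below -80% and every replicate also at or below -80%; inconclusive means mean at or below -80% but some replicate above -80%; inactive means mean growth activity above -80%.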 Only a selection was taken, and actives are over-represented in it overall.

Assay: blockers of Clostridium difficile growth – HTS, primary screen (AID 1259249);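 further: 0% = DMSO wells and -100% = levofloxacin 16 µg/mL wells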
Conditions: Clostridium difficile clinical isolate growth, OD600, 24 h; hits give low values; screened at 16 µg/mL (by protocol)

Growth activity, negative = inhibition, active:
COc1ccc(CN(C)C[C@@H]2OCCCC[C@@H](C)Oc3ccc(NC(=O)Nc4ccc(C(F)(F)F)cc4)cc3C(=O)N([C@H](C)CO)C[C@H]2C)cc1 -85.2%

Growth activity, negative = inhibition, inactive:
COc1ccc(C#Cc2ccc3c(c2)[C@H]2[C@H](CCN2Cc2nccs2)[C@@H](CO)N3)cc1 -3.82%
C[C@@H]1CN([C@@H](C)CO)C(=O)c2cc(NS(=O)(=O)c3cn(C)cn3)ccc2O[C@@H](C)CCCCO[C@H]1CN(C)S(=O)(=O)c1cccs1 1.84%
CCCNC(=O)C[C@H]1C[C@H]2c3cc(NC(=O)NC4CCCCC4)ccc3O[C@H]2[C@H](CO)O1 -4.2%
CCN1[C@@H]2c3cccc(=O)n3C[C@H]1[C@H](CO)[C@H]2C(=O)NC1Cc2ccccc2C1 -3.73%
CCCNC(=O)N1CCC2(CC1)CN(C(=O)CN1CCOCC1)[C@H](CO)c1[nH]c3cc(OC)ccc3c12 5.44%
CCO[C@H]1OC(C(=O)N2CCCCCCC2)=C[C@@H](c2ccc(C(F)(F)F)cc2)[C@@H]1CCCO 9.8%
CCCNC(=O)N1[C@@H]2CNC[C@H]1C2c1ccc(-c2cccc(C)c2)cc1 (stereo partly specified) -6.26% and -5.23%
CO[C@H]1CN(C)C(=O)c2ccc(NS(=O)(=O)c3ccccc3)cc2OC[C@H](C)N(Cc2nccs2)C[C@@H]1C 1.37%
CO[C@@H]1CN(C)C(=O)c2ccc(NS(=O)(=O)c3ccc(Cl)cc3)cc2OC[C@@H](C)N(C)C[C@@H]1C -1.74%
CN(C)C(=O)C[C@@H]1CC[C@H]2[C@@H](COC[C@H](O)CN2S(=O)(=O)c2ccccc2)O1 0.743% and 2.09%
COCCNC(=O)C[C@H]1CC[C@@H]2[C@@H](COc3ccc(NC(=O)C4CCOCC4)cc3C(=O)N2C)O1 -4.68%
COc1ccc(S(=O)(=O)NC[C@@H]2CC[C@@H]3[C@@H](CN3Cc3cc(F)ccc3F)O2)cc1 -8.36%
COc1ccc2c3c(n(C)c2c1)[C@@H](CO)N(C)CC31CN(CC2CC2)C1 1.27%
O=C(N[C@H]1CC[C@H](CCNS(=O)(=O)c2ccc(F)cc2)O[C@H]1CO)c1cccc(F)c1 -5.13%
Cc1ccc(-c2cnc3c(c2)C(=O)N([C@H](C)CO)C[C@H](C)[C@@H](CN(C)C(=O)c2cccc(F)c2)O3)cc1 0.45%
Cc1ccccc1S(=O)(=O)N1C[C@@H]2N[C@H](C1)C2c1ccc(-c2cccc(C(=O)N(C)C)c2)cc1 (stereo partly specified) 4.24%
O=C(C[C@@H]1CC[C@@H](NC(=O)C2CCOCC2)[C@H](CO)O1)NCC1CC1 1.16%
O=C(C[C@@H]1C=C[C@@H](NS(=O)(=O)c2ccccc2)[C@H](CO)O1)N1CCN(c2ccccc2)CC1 0.541%
CN(C)CC#Cc1ccc([C@H]2[C@H]3CN(C(=O)c4cccc(F)c4)CC(=O)N3[C@H]2CO)cc1 2.12%
CCCNC(=O)N1CC2(C1)[C@H](c1ccccc1)[C@@H](CO)N2Cc1cccc(Cl)c1 17%
C/C=C/c1ccc([C@H]2[C@H](CO)N(C(=O)CN(C)C)C23CN(C(=O)C2CC2)C3)cc1 -0.638%
COc1ccc(CN(C)C[C@H]2OCCCC[C@H](C)Oc3ccc(NS(C)(=O)=O)cc3C(=O)N([C@H](C)CO)C[C@@H]2C)cc1 -0.222%
CN1C(=O)c2cc(NC(=O)C3CCCCC3)ccc2OC[C@H]2O[C@@H](CC(=O)NC3CCCC3)CC[C@@H]21 -2.9%
C/C=C/c1ccc([C@@H]2[C@@H](CO)N(C(=O)c3ccccc3)C23CN(C(C)=O)C3)cc1 -2.56%
CC(=O)N1[C@H](CO)[C@H](c2ccccc2)[C@H]1CN(C(=O)c1ccccc1F)C(C)C 2.62%
Cc1noc(C)c1NC(=O)N(C)C[C@H]1OCCCC[C@@H](C)Oc2ccc(NS(=O)(=O)c3ccc(Cl)cc3)cc2C(=O)N([C@@H](C)CO)C[C@H]1C -9.03%
CCCC(=O)Nc1ccc2c(c1)OC[C@H](C)N(Cc1ccc(F)cc1)C[C@H](C)[C@H](OC)CN(C)C2=O -2.55%
O=C(Nc1cc(F)ccc1F)N1C[C@H]2[C@@H](c3ccccc31)[C@@H](CO)N2CC1CCCC1 8.3%
COCC(=O)N1CC2(C1)[C@@H](c1ccc(-c3cccc(F)c3)cc1)[C@@H](CO)N2C(=O)COC -0.178%
C/C=C/c1ccc([C@H]2[C@@H](CO)N(C(=O)CC)[C@H]2CN(C)C(=O)C2CC2)cc1 -2.06%
